In the library only some 13% were active in any assay of this set; here they are far more common.
WT yeast gro inh: growth inhibition of WT yeast, mitochondrial fusion screen; mitochondrial fusion phenotypic screen, WT strain; inhibition, % at 10 µM; hit rate 2.1% among 190,000; in the data active = inhibition above about 58%; tested in S. cerevisiae
RAM network inh: inhibitors of the yeast RAM network; hit rate 1.8% among 190,000; S. cerevisiae dse1pr::URA3 reporter, 5-FOA growth OD615, 2 d; analog-sensitive cbk1-as2 kinase mutant strain; AID 868; inhibition, % at 50 µM;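 active = inhibition above a set limit, 3 SD over mean compound inhibition, cut at about 8.4% in these data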;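 note: 0% = DMSO-only wells with no growth and 100% = 10 µM 1-NA-PP1 full growth; inhibition rescues growth on 5-FOA so higher OD means more RAM inhibition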
CHOP inhibitor: inhibitors of CHOP induction in ER stress response. hit rate 3.8% among 220,000. inhibition, % at 10 µM. CHO-K1 CHOP-promoter luciferase, tunicamycin-induced, 15-18 h;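 active = compounds that reduced the stress-induced luciferase reporter signal by more than about 70% of percent inhibition, limit read from the data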;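 note: 0% = tunicamycin plus vehicle and 100% = wells without tunicamycin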
Lmaj promast: inhibitors of Leishmania major promastigote growth. AID 1063. Leishmania major promastigotes, resazurin fluorescence viability. inhibition, % at 10 µM. hit rate 9% among 200,000; in the data active = inhibition above about 50%;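 note: promastigotes grown with compound for 44 hours at 28 °C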
Numbers without * were called inactive; / = not tested or not shown.

SMILES | WT yeast gro inh | RAM network inh | CHOP inhibitor | Lmaj promast
CCN(CC)S(=O)(=O)c1cc(NC(=O)CCCOc2ccc(C(C)=O)cc2)ccc1C | -20 | 2 | 2 | 8
COc1ccc(N(CC(=O)Nc2ccccc2C(N)=O)S(=O)(=O)c2ccc(C)c([N+](=O)[O-])c2)cc1 | -4 | 10* | -4 | 25
Cc1ccc(C(=O)NCc2ccco2)cc1S(=O)(=O)Nc1cccc(C)c1C | 8 | 2 | 65 | 16
O=C(CNS(=O)(=O)c1cccc(Cl)c1)OCc1csc(-c2ccccc2)n1 | 5 | 6 | 90* | -1
COc1ccccc1C1Nc2cccc3cccc(c23)N1 | 19 | 0 | 87* | 17
COc1ccc(-c2cnc(NCc3cc4c(cc3[N+](=O)[O-])OCO4)n2C)cc1 | -17 | 1 | -10 | 98*
CCCNC(=O)Cn1c(=O)/c(=C\c2ccc(-c3cccc([N+](=O)[O-])c3)o2)s/c1=C\C(=O)C(C)(C)C | 1 | 9.4* | 21 | 63*
O=C(COC(=O)CNC(=O)c1ccccc1)Nc1ccc(F)c([N+](=O)[O-])c1 | -2 | 1 | -20 | -7
O=C(OCc1nnc(-c2ccc(Cl)cc2)o1)c1ccncc1 | 3 | 4 | 38 | -9
O=C(CCC(=O)c1ccc(F)cc1)Nc1cccc(C(F)(F)F)c1 | 9 | 1 | 51 | -8
Cc1cc(C(=O)COc2cccnc2[N+](=O)[O-])c(C)n1-c1ccccc1 | 5 | 4 | 75* | 51*
Cc1noc(C)c1COc1ccc(C(=O)OCc2nnc(-c3ccc(Cl)cc3)o2)cc1 | -11 | 10.0* | 12 | 1
CC(OC(=O)c1cn(-c2ccccc2)nc1-c1cccnc1)C(N)=O (centres undefined) | -2 | 3 | 10 | -4
CCOC(=O)C1=NN(C(C)=O)C2(CC(=O)N(c3ccc(C)c(C)c3)C2=O)C1 (centres undefined) | 2 | 3 | 22 | -4
Cc1c(C(=O)c2ccc(Cl)c(Cl)c2)cnc2cc3c(cc12)OCO3 | 61* | 0 | 38 | 32
Cc1cc(CNC(=O)Cn2nc(C)c([N+](=O)[O-])c2C)c2ccccc2n1 | -6 | 1 | 21 | -6
CC(C)(C)c1ccc(C2(C)NC(=O)N(CC(=O)NCc3cccs3)C2=O)cc1 (centres undefined) | -1 | 1 | 32 | 69*
Cc1cccc(CNc2ncc(-c3cccc([N+](=O)[O-])c3)n2C)c1 | -3 | 0 | -7 | 17
Cc1ccc(C)c(NS(=O)(=O)c2cc(C(=O)NCc3ccco3)ccc2C)c1 | -2 | 0 | 9 | 100*
COc1cnc(-c2ccccn2)nc1Oc1ccccc1 | -2 | 0 | -97 | 9
N/C(Cn1cncn1)=N\NC(=O)C(=O)Nc1cccc(C(F)(F)F)c1 | 0 | 1 | 9 | -4
CC(C)(C)c1ccc(OCCOc2ccc(C(C)(C)C)cc2NC=O)c(NC=O)c1 | / | / | 48 | /
CN(Cc1ccc(F)cc1)C(=O)COc1ccccc1-c1ccccc1 | 64* | 2 | 59 | 3
O=C(Cc1ccccc1)N/N=C/c1ccc(-c2ccc([N+](=O)[O-])cc2)o1 | -6 | 3 | 43 | 35
COC(=O)c1ccccc1C(=O)N1CCCC(CCC(=O)NCc2ccc(F)c(F)c2)C1 (centres undefined) | -13 | 1 | 12 | -2
SMILES | WT yeast gro inh | RAM network inh | CHOP inhibitor | Lmaj promast
O=C(CSc1nc2ccccc2c(=O)n1-c1ccc(F)cc1)Nc1ccc(Cl)c(S(=O)(=O)N2CCOCC2)c1 | -8 | 7 | 8 | 95*
COc1cnc(-c2ccccn2)nc1Sc1ccc(F)cc1 | 68* | -2 | 12 | 94*
Cc1cc(C)cc(C(=O)OCC(=O)Nc2cccc(S(=O)(=O)NC3=NCCCCC3)c2)c1 | -13 | 4 | 36 | 52*
Cc1ccc(C(=O)Nc2ccccc2C(=O)NCc2ccco2)cc1S(=O)(=O)N1CCCCC1 | 16 | 3 | 14 | 62*
O=C(CSc1nnc(CN2CCOCC2)n1-c1ccc(Cl)cc1)N1CCc2ccccc21 | / | / | / | 14
O=C(Nc1cccc(S(=O)(=O)NC2=NCCC2)c1)c1cc(-c2ccccn2)nc2ccccc12 | / | / | 9 | /
CCn1c(C(=O)N2CCCC(C(=O)NCCCc3ccccc3)C2)cc2sccc21 (centres undefined) | -1 | 4 | 42 | 99*
Cn1c(-c2ccc3c(c2)OCO3)cnc1NCc1ccc(Cl)cc1 | -7 | -1 | 2 | 92*
COc1ccc(NC(=O)Cc2ccccc2)cn1 | -6 | 0 | 22 | -3
COc1cccc(CN2CCNC(=O)C2CC(=O)N(Cc2cnn(C)c2)C(C)C)c1 (centres undefined) | 10 | 0 | -2 | -8
O=C(CCC(=O)c1ccc(F)cc1)Nc1cccc(S(=O)(=O)Nc2cccc(Cl)c2)c1 | -36 | 3 | 49 | 69*
CCN(CC)CCC#CC(O)(c1ccccc1)c1ccccc1 | -11 | 0 | 44 | 5
COP(=O)(OC)C(Nc1ccc(C)cc1)c1ccc([N+](=O)[O-])cc1 (centres undefined) | 18 | 1 | -43 | 4
CCOc1ccc(C2Nc3cccc4cccc(c34)N2)cc1OC | 3 | 6 | -7 | 69*
Cc1ccc(C(=O)N/C(=C\c2ccc(-c3cccc([N+](=O)[O-])c3)o2)C(=O)NC(C)(C)C)cc1 | 21 | 8 | 54 | 11
O=C1CC(c2ccco2)Cc2nc(NCC3CCCO3)ncc21 (centres undefined) | -13 | 1 | 82* | -4
CCOC(=O)C1(CCc2ccccc2)CCN(C(=O)c2cc(C)nc(C)n2)CC1 | 16 | 0 | 17 | 4
Cc1ccsc1C(=O)OCc1csc(-c2ccccc2)n1 | 67* | 2 | 46 | 5
COc1cnc(-c2ccccn2)nc1Sc1ccc(Cl)cc1 | 3 | 0 | 30 | 100*
O=c1c2ccccc2nc(SCc2nnc(-c3ccccc3)o2)n1-c1ccc(F)cc1F | 15 | 5 | 19 | 78*
Cc1ccc(OCC(=O)c2cc(C)n(C)c2C)c([N+](=O)[O-])n1 | 6 | 2 | 40 | 53*
COc1ccc(NC(=O)/C(Cl)=C(/Cl)S(=O)Cc2ccccc2)cn1 (centres undefined) | 76 | 1 | / | 100*
COc1ccc([N+](=O)[O-])cc1NC(=O)c1ccc(CN(c2ccc(C)c(C)c2)S(C)(=O)=O)cc1 | -9 | 9.7* | -33 | 19
CSc1nc2ccsc2c(=O)n1-c1ccccn1 | 15 | 2 | 24 | -1
CCn1c(C(=O)N2CCCC(C(=O)NCCc3ccc(C)cc3)C2)cc2sccc21 (centres undefined) | 44 | -1 | 37 | 8
SMILES | WT yeast gro inh | RAM network inh | CHOP inhibitor | Lmaj promast
O=C(Cn1nnc2ccccc2c1=O)Nc1cccc(S(=O)(=O)N2CCOCC2)c1 | 0 | 2 | -2 | 15
Cn1c(=O)c2c(nc(NCc3ccc4c(c3)OCO4)n2C)n(C)c1=O | 4 | 2 | 20 | -4
Cc1nc(-c2nnc(SCC(=O)Nc3ccc(C(F)(F)F)cc3)n2C)cs1 | / | / | 8 | /
Cc1nc2cc(Nc3ccncc3)ccc2s1 | -15 | 0 | -6 | -4
COc1ccc(Nc2ccc(S(=O)(=O)N3CCCCCC3)cc2[N+](=O)[O-])cc1 | 27 | 7 | 32 | -1
CCCCc1nc2sc3c(SCC(=O)NCc4ccco4)ncnc3c2c2c1CCC2 | -2 | 3 | 86* | 1
O=C(CSc1nc2ccccc2c(=O)n1-c1ccc(F)cc1)Nc1ccc2c(c1)CCC2 | 14 | 6 | 51 | 81*
O=C(CSc1nc(O)cc(=O)[nH]1)Nc1ccc2c(c1)CCC2 | 12 | 1 | 55 | -3
COc1cccc(OC)c1C(=O)NNC(=O)c1cccc(COc2ccc3c(c2)CCC3)c1 | 0 | 1 | 62 | 7
CCN(CC)CC#CC(OC)(c1ccccc1)c1ccccc1 | 11 | -1 | 33 | 64*

High-throughput results as filed in PubChem.
